High-throughput results from PubChem BioAssay.
An excerpt weighted towards active compounds, which were near 3.5% of everything screened.
GDH-TPI counter-1: inhibits GDH-TPI coupling enzymes, artifact for Mtb FBA screen. GDH-TPI coupled enzyme counterscreen, NADH absorbance. inhibition, % at 4.8 µM. 360,000 tested, 1.2% active; in the data active = inhibition above about 30%
Rv3671c inh: inhibitors of M. tuberculosis serine protease Rv3671c. P9WHR9. inhibition, % at 5.96 µM. 320,000 tested, 0.048% active; in the data active = inhibition above about 38%;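 note: extracellular domain of Rv3671c used as enzyme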
Target sequence (P9WHR9 whole entry, looked up, the tested form may be a part): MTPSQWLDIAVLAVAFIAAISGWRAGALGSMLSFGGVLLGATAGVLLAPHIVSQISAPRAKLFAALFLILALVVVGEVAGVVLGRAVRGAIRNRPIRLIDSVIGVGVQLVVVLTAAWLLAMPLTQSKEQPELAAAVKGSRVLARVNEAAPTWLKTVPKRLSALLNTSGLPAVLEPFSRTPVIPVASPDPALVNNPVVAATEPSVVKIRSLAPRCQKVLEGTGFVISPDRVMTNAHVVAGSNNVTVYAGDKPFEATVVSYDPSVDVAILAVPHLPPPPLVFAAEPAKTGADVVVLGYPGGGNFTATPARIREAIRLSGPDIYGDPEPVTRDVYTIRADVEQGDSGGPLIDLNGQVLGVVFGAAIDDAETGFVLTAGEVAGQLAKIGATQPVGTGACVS
Mtb UGM inh: blocks M. tuberculosis UGM enzyme | P9WIQ1 | purified UGM, fluorescence polarization probe displacement | inhibition, % at 10 µM | 320,000 tested, 0.06% active; in the data active = inhibition above about 10%, passing the limit was not always enough
Mtb FBA inh: Mtb fructose-bisphosphate aldolase inhibition. inhibition, % at 1 µM. 360,000 tested, 2.3% active. purified M. tuberculosis FBA, fluorescence read-out. P9WQA3. AID 588726
Mtb FBA inh conf: Mtb FBA inhibition, confirmed; shares compounds with Mtb FBA inh; inhibition, % at 1 µM; 5,600 tested, 78% active; purified M. tuberculosis FBA, fluorescence read-out
GDH-TPI counter-2: counter-screen for M. tuberculosis FBA inhibitors: GDH-TPI coupled enzyme inhibition. shares compounds with Mtb FBA inh. AID 652141. GDH-TPI coupled enzyme counterscreen, fluorescence. inhibition, % at 1 µM. 5,600 tested, 81% active; in the data active = inhibition above about 10%
GDH-TPI DR: counter-screen for M. tuberculosis FBA inhibitors: GDH-TPI dose response; shares compounds with Mtb FBA inh; GDH-TPI coupled enzyme assay, fluorescence, artifact counterscreen; IC50, µM; 170 tested, 79% active; AID 652145; call rule not given here
Numbers stand for hits. Cut-off read from the data, not from the text of the source, unless noted: active = inhibition above about 27%; inactive = the rest.

How did CSCCC(NC(=O)c1ccco1)C(=O)N1CC(C)OC(C)C1 (configuration not stated) do in these assays?
GDH-TPI counter-1: inactive; Rv3671c inh: inactive; Mtb UGM inh: inactive; Mtb FBA inh: inactive

How did CC1(C)Cc2c(C#N)c(NCC3CCCO3)nc(-c3ccco3)c2CO1 (configuration not stated) do in these assays?
GDH-TPI counter-1: inactive; Rv3671c inh: inactive; Mtb UGM inh: inactive; Mtb FBA inh: 30; Mtb FBA inh conf: active; GDH-TPI counter-2: active

Results for CCn1c(/C=C/c2ccccc2)nc2ccccc21 ?
GDH-TPI counter-1: 65; Rv3671c inh: inactive; Mtb UGM inh: inactive; Mtb FBA inh: 58; Mtb FBA inh conf: active; GDH-TPI counter-2: active

Results for CCn1c(=O)c2sccc2n2c(CCCC(=O)NCc3cccnc3)nnc12 ?
GDH-TPI counter-1: inactive; Rv3671c inh: inactive; Mtb UGM inh: inactive; Mtb FBA inh: inactive

Results for Cc1ccc(C(=O)N2[C@@H]3CN(C)C(=O)[C@@]2(Cc2ccccc2)[C@H]2C(=O)N(Cc4ccccc4)C(=O)[C@@H]32)cc1 ?
GDH-TPI counter-1: inactive; Mtb FBA inh: inactive

What do the screens show for `c1cnc2nc(CSc3ncn[nH]3)cn2c1`?
GDH-TPI counter-1: inactive; Rv3671c inh: inactive; Mtb UGM inh: inactive; Mtb FBA inh: 88; Mtb FBA inh conf: 184; GDH-TPI counter-2: 144

How did CCC(C)n1c(=N)c(C#N)cc2c(=O)n3cc(C)ccc3nc21 (configuration not stated) do in these assays?
GDH-TPI counter-1: inactive; Rv3671c inh: inactive; Mtb UGM inh: inactive; Mtb FBA inh: inactive

Results for COC(=O)C[C@H]1C[C@H]2c3cc(NC(=O)C4CCOCC4)ccc3O[C@H]2[C@@H](CO)O1 ?
GDH-TPI counter-1: inactive; Mtb FBA inh: inactive

What do the screens show for `CCN(CC)CCNC(=O)c1cc2c(=O)n(C)c3ccccc3c2s1`?
GDH-TPI counter-1: inactive; Rv3671c inh: inactive; Mtb UGM inh: inactive; Mtb FBA inh: 71; Mtb FBA inh conf: 129; GDH-TPI counter-2: 87

What do the screens show for `CC(=O)Nc1ccc(NC(=O)C2(C)Cc3c(-c4ccc5c(c4)OCO5)ccnc3O2)cc1` (configuration not stated)?
GDH-TPI counter-1: inactive; Mtb FBA inh: 52.3; Mtb FBA inh conf: inactive; GDH-TPI counter-2: inactive

How did Cc1cc(C)cc(Oc2coc3c(CN(C)C)c(O)ccc3c2=O)c1 do in these assays?
GDH-TPI counter-1: inactive; Rv3671c inh: inactive; Mtb UGM inh: inactive; Mtb FBA inh: 92; Mtb FBA inh conf: 77; GDH-TPI counter-2: 68

What do the screens show for `O=C(Nc1cccc(Oc2ccccc2)c1)C1Cc2c(-c3ccccc3)ccnc2O1` (configuration not stated)?
GDH-TPI counter-1: inactive; Mtb FBA inh: inactive

How did COc1ccc(Br)cc1C=NNS(=O)(=O)c1ccc(C)cc1 do in these assays?
GDH-TPI counter-1: inactive; Mtb FBA inh: inactive

Results for Cc1ccc2nc(NCCCO)nc(-c3ccccc3)c2c1 ?
GDH-TPI counter-1: inactive; Rv3671c inh: inactive; Mtb UGM inh: inactive; Mtb FBA inh: 31; Mtb FBA inh conf: active; GDH-TPI counter-2: active

What do the screens show for `Cc1cc(=O)oc2c(C)c(OCC(=O)NCCCN3CCCC3=O)ccc12`?
GDH-TPI counter-1: inactive; Rv3671c inh: inactive; Mtb UGM inh: inactive; Mtb FBA inh: inactive

How did Cc1nc2ccccc2[nH]c1=O do in these assays?
GDH-TPI counter-1: inactive; Rv3671c inh: inactive; Mtb UGM inh: inactive; Mtb FBA inh: inactive

What do the screens show for `COc1ccc(Cn2cc(Cn3c4ccccc4c(=O)n3C(C)C)nn2)cc1`?
Mtb FBA inh: 105; Mtb FBA inh conf: 77; GDH-TPI counter-2: 55

How did COc1cccc(/C=C/C(=O)OCC(=O)NCCc2ccccc2)c1 do in these assays?
GDH-TPI counter-1: inactive; Rv3671c inh: inactive; Mtb UGM inh: inactive; Mtb FBA inh: 27.8; Mtb FBA inh conf: active; GDH-TPI counter-2: 181.7

Results for COc1ccc2nc3oc(C(=O)N4CCC5(CC4)OCCO5)cc3cc2c1 ?
GDH-TPI counter-1: inactive; Rv3671c inh: inactive; Mtb UGM inh: inactive; Mtb FBA inh: 50.0; Mtb FBA inh conf: 187.0; GDH-TPI counter-2: 156.3

How did COc1cccc(-c2ncc3ccccc3c2COC(=O)c2ccc(C(C)(C)C)cc2)c1 do in these assays?
GDH-TPI counter-1: inactive; Rv3671c inh: inactive; Mtb UGM inh: inactive; Mtb FBA inh: inactive

Results for COc1ccc(NC(=O)CCc2nnc3ccc(NCc4ccco4)nn23)cc1OC ?
GDH-TPI counter-1: inactive; Rv3671c inh: inactive; Mtb UGM inh: inactive; Mtb FBA inh: 89; Mtb FBA inh conf: 142; GDH-TPI counter-2: 118

What do the screens show for `O=C(CSc1nc2nc(-c3cccs3)cc(C(F)(F)F)c2c(=O)[nH]1)Nc1c(F)c(F)c(F)c(F)c1F`?
GDH-TPI counter-1: inactive; Rv3671c inh: inactive; Mtb UGM inh: inactive; Mtb FBA inh: inactive

Results for CN(CCC#N)S(=O)(=O)c1cc2c3c(c1)CCN3C(=O)CC2 ?
GDH-TPI counter-1: inactive; Rv3671c inh: inactive; Mtb UGM inh: inactive; Mtb FBA inh: inactive

What do the screens show for `O=C(c1ccc2nc(-c3ccccc3)c(-c3ccccc3)nc2c1)N1CCCCC1`?
GDH-TPI counter-1: inactive; Rv3671c inh: inactive; Mtb UGM inh: inactive; Mtb FBA inh: 33.5; Mtb FBA inh conf: 92.6; GDH-TPI counter-2: 63.5

Results for CCN(CC)C(=O)C1=C(C)N(Cc2ccc(C(C)(C)C)cc2)C(=O)C(CC(=O)NCCCCc2ccccc2)C1 (configuration not stated) ?
GDH-TPI counter-1: inactive; Mtb FBA inh: inactive

How did CC[C@@]1(C(=O)OC)N[C@H](CN(C)S(=O)(=O)c2ccc(-c3ccccc3)cc2)[C@@H]2C(=O)N(Cc3ccccc3)C(=O)[C@@H]21 do in these assays?
GDH-TPI counter-1: inactive; Rv3671c inh: inactive; Mtb FBA inh: inactive

What do the screens show for `O=C(COC(=O)c1ccc(CSc2ccc(Cl)cc2)cc1)Nc1ccccc1`?
GDH-TPI counter-1: inactive; Rv3671c inh: inactive; Mtb UGM inh: inactive; Mtb FBA inh: inactive

How did CCCCN(CC)CCNC(=O)c1cc2c(-c3ccccc3F)nn(C)c2s1 do in these assays?
GDH-TPI counter-1: inactive; Rv3671c inh: inactive; Mtb UGM inh: inactive; Mtb FBA inh: 46; Mtb FBA inh conf: 47; GDH-TPI counter-2: 35

Results for CN(C)c1cc2c3ccccc3n(C)c2cc1N ?
GDH-TPI counter-1: inactive; Mtb FBA inh: 71; Mtb FBA inh conf: 147; GDH-TPI counter-2: 134

Results for N#Cc1c(N)n(CCOC(=O)c2cccc([N+](=O)[O-])c2)c2nc3ccccc3nc12 ?
GDH-TPI counter-1: inactive; Rv3671c inh: inactive; Mtb UGM inh: inactive; Mtb FBA inh: inactive

What do the screens show for `CN1C(=O)c2ccc(NC(=O)c3cccc(N4C(=O)CCC4=O)c3)cc2C1=O`?
GDH-TPI counter-1: inactive; Rv3671c inh: inactive; Mtb UGM inh: inactive; Mtb FBA inh: 28.4; Mtb FBA inh conf: 81.5; GDH-TPI counter-2: 92.5

How did CC(C)N(Cc1cn[nH]c1-c1ccc(-c2ccccc2)cc1)Cc1nccn1C do in these assays?
GDH-TPI counter-1: inactive; Rv3671c inh: inactive; Mtb UGM inh: inactive; Mtb FBA inh: inactive
